# APE1 inh-1 = blocks human APE1 abasic DNA cleavage | hit rate 0.35% among 350,000 | Potency, µM (doses to about 65.8 µM), for the others: top-dose activity change, negative = inhibition, actives largely listed as inhibitors | recombinant APE1, TAMRA/BHQ-2 abasic DNA cleavage fluorescence | AID 2517;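 note: plate controls were vehicle for no effect and reference inhibitor for full effect; nearly all actives have a fitted effect of over 55% in size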
#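 Kinetic fluorescence read (525 ex/598 em nm, three reads 60 s apart) of AP-site incision; signal = third minus first read. Enzyme 0.75 nM, dual-labelled THF duplex 50 nM, compound preincubation 15 min RT.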
# RECQ1 inh = inhibitors of human RECQ1 DNA helicase. hit rate 0.54% among 240,000. RECQ1 DNA unwinding, red fluorescence kinetic read. Potency, µM (top dose mostly 57.3 µM), inactives show top-dose activity, negative = inhibition, hits mostly inhibitors;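 note: plate controls were vehicle for no effect and no enzyme for full effect; nearly all actives have a fitted effect of over 30% in size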
#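 RECQ1T1 50 nM; forked duplex (20 bp + 30-nt ss tails) 200 nM, ATP 2 mM final; pH 8.0, 2 mM MgCl2, 2.5 ug/ml poly(dI-dC); 15 min compound preincubation; discontinuous kinetic read over 2 h at RT.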
# TR SRC2 fluor cs = Texas Red fluorescence interference in TRb-SRC2 counter-screen. hit rate 0.29% among 280,000. Potency, µM (top dose mostly 106 µM), for inactives: top-dose fluorescence change, negative = quenching. TRb/SRC2 Texas Red total fluorescence interference; active = well fitted curve in either direction with a large enough effect; inconclusive = small, poorly fitted or top-dose-only effect
#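 Flags fluorescent or light-absorbing compounds by total fluorescence, S + 2P, at 555 nm excitation and 632 nm emission. Mixture: 20 nM Texas Red SRC2 peptide, 0.6 uM human TRb LBD, 1 uM T3, 5% DMSO; compound exposure 5 h at ambient temperature.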
# BLM helicase inh = blocks DNA unwinding by human BLM helicase. recombinant BLM DNA unwinding, fluorescence dequenching. hit rate 0.2% among 350,000. Potency, µM (series often up to 56.1 µM), without a hit: at the highest dose activity change, negative = inhibition, actives largely listed as inhibitors;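 note: plate controls were vehicle for no effect and no enzyme for full effect; nearly all actives have a fitted effect of over 35% in size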
# Target sequence (P54132 whole entry, looked up): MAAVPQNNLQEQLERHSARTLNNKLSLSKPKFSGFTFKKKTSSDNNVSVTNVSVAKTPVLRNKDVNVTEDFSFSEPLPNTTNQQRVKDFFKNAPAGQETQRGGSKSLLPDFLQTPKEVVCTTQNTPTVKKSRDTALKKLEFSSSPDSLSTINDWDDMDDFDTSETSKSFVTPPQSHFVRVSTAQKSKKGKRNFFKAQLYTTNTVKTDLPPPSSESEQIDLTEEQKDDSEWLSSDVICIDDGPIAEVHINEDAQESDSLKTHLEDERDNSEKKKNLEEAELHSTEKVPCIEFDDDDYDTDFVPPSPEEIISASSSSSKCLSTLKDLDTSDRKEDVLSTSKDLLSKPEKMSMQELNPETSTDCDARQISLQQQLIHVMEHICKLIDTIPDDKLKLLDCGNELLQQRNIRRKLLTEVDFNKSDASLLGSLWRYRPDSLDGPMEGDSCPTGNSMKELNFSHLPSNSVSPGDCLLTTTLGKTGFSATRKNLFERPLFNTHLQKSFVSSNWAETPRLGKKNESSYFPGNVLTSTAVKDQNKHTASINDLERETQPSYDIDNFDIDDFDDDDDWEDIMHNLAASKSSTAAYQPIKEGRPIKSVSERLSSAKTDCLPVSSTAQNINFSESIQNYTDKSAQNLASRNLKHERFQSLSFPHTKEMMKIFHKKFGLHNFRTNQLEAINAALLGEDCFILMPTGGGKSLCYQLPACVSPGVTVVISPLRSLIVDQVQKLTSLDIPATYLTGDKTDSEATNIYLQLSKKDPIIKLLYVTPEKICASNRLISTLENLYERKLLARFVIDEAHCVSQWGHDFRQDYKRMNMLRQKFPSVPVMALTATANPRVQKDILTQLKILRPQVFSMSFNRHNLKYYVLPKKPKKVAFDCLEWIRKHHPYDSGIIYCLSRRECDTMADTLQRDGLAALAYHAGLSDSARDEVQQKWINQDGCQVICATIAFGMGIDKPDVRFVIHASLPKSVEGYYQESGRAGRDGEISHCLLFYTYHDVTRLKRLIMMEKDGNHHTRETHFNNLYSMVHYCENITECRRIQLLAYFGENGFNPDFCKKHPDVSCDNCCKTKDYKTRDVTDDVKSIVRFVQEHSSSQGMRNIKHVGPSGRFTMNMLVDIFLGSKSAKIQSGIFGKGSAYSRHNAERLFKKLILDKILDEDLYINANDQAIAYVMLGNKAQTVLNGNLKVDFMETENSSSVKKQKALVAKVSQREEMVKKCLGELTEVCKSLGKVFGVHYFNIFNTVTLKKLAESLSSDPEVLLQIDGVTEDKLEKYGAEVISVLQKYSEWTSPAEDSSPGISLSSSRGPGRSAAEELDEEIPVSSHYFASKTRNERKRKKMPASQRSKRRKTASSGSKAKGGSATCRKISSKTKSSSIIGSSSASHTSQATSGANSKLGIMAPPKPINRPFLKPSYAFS
# TRb-SRC2 inh = TRbeta-SRC2 interaction inhibition. TRbeta-SRC2 peptide binding, fluorescence polarization; receptor liganded with 1 µM T3. hit rate 0.065% among 280,000. Potency, µM (series often up to 106 µM), inactives show at the highest dose activity change, negative = inhibition, actives largely listed as inhibitors;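 note: plate controls were bound peptide for no effect and peptide without receptor for full effect; nearly all actives have a fitted effect of over 50% in size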
#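 Human TRb ligand-binding domain (0.6 uM) is mixed with 20 nM Texas Red SRC2 peptide and 1 uM T3; after compound addition and 5 hr at ambient temperature, polarization is measured and normalized to unbound and bound controls.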
# WRN inhibitor = inhibitors of human WRN helicase; Q14191; WRN helicase unwinding, fluorescent forked duplex, kinetic; Potency, µM (titrated, usually from 114 µM), without a hit: at the top dose activity change, negative = inhibition, hits mostly inhibitors; hit rate 0.46% among 360,000; note: nearly all actives have a fitted effect of over 55% in size
#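 Primary qHTS, 1536-well format. 20 nM WRN + compound, 15 min RT; start with 100 nM forked fluorophore/quencher duplex, 2 mM ATP (final); kinetic read ex 525/em 598 nm.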
# DNA dye displace = counter-screen for APE1 inhibitors: DNA dye displacement. shares compounds with APE1 inh-1. DNA fluorescent dye displacement counterscreen, fluorescence. Potency, µM (series often up to 28.5 µM), for inactives: top-dose activity change, negative = inhibition, actives largely listed as inhibitors. hit rate 7% among 480. AID 2564;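 note: loss of thiazole orange fluorescence as the dye is displaced from duplex DNA; 0% = ThO with dsDNA and no compound and -100% = ThO without dsDNA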
# Endo IV inh = counter-screen for APE1 inhibitors: inhibitors of E. coli endonuclease IV; shares compounds with APE1 inh-1; E. coli Endo IV, fluorogenic AP-site DNA cleavage; Potency, µM (titrated, usually from 27.1 µM), for the others: at the highest dose activity change, negative = inhibition, hits mostly inhibitors; hit rate 4% among 560; AID 2565;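 note: plate controls were uninhibited enzyme wells for no effect and no enzyme buffer wells for full effect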
# APE1 inh-2 = confirmation of inhibitors of human APE1 endonuclease; purified APE1, fluorogenic abasic-site DNA cleavage; shares compounds with APE1 inh-1; Potency, µM (titrated, usually from 57.1 µM), without a hit: at the highest dose activity change, negative = inhibition, most hits filed as inhibitors; hit rate 44% among 750; AID 2572; note: nearly all actives have a fitted effect of over 30% in size
# APE1 FP = compounds that displace a DNA probe from human APE1; hit rate 7% among 480; APE1 binding to TAMRA-labelled double-stranded DNA, fluorescence polarization displacement; shares compounds with APE1 inh-1; AID 2573; Potency, µM (titrated, usually from 28.5 µM), for the others: at the highest dose activity, negative = inhibition, hits mostly inhibitors
# * = called active by the depositor; i = inactive; ? = inconclusive; . = not tested or not shown; ! = a repeat was not active; [ ] = another dose, or the depositor's remark. Hits are enriched below; roughly 0.91% of the tested compounds scored in any of these assays. Unless noted, calls come from the whole dose curve; as a rule, active = well fitted curve in the direction sought with a large enough effect; inconclusive = small, poorly fitted or top-dose-only effect, or another doubt; inactive = no such curve, though single readings can be large; an effect the other way counts as inactive or inconclusive. Unless noted, % is set by controls: 0 for no effect and ±100 for the full control effect; potency is the fitted concentration of half-maximal effect.
SMILES,APE1 inh-1,RECQ1 inh,TR SRC2 fluor cs,BLM helicase inh,TRb-SRC2 inh,WRN inhibitor,DNA dye displace,Endo IV inh,APE1 inh-2,APE1 FP
Cc1ccc(C)n1-c1ccc(C(=O)O)cc1,14µM*,-6%,0%,49%,14%,.,.,.,13µM*,.
CC(C)/C=C1\CC/C(=C\c2ccc(N(C)C)cc2)C1=O,-5%,-10%,6%,-4%,0%,-32%,.,.,.,.
Brc1ccc(Br)c(Br)c1,.,.,-4%[201 µM],.,4%[201 µM],.,.,.,.,.
Cc1ccc(N=C2NC(=O)CS2)cc1,3%,-5%,-2%,1%,-1%,1%,.,.,.,.
C[N+]1(Cc2ccccc2)CCC(C(=O)OCC2CCCC2)CC1 (stereo unspecified),-2%,13%,0%,.,-3%,.,.,.,.,.
COc1ccc(N(CC(=O)Nc2ccc(C(C)C)cc2)S(=O)(=O)c2c(C)noc2C)cc1,44%,.,.,-2%,.,10%,.,.,.,.
CCCCCCCC1CCC(=O)O1 (stereo unspecified),.,.,-3%[201 µM],.,8%[201 µM],.,.,.,.,.
COc1ccc(-c2coc3cc(O)ccc3c2=O)c(O)c1O,3.2µM*,4µM*,-9%,-23%,5%,.,.,37%[57.1 µM],-87%,.
O=C(/C=C/c1ccc(O)c(O)c1)O[C@H](Cc1ccc(O)c(O)c1)C(=O)O,0.13µM*,3.5µM*,25µM*[quencher],22µM*,?,.,-5%,100%,0.63µM*,-34%
Cc1ccc(NC(=O)NCc2cccn2Cc2ccccc2)c(C)c1,.,.,-3%,0%,-5%,.,.,.,.,.
Cc1cc2c(c(=O)o1)C(CCC1CCCCC1)C(C#N)=C(N)O2 (stereo unspecified),6%,-14%,1%,-3%,5%,-10%,.,.,.,.
Cc1nc(C(=O)Nc2cc(Cl)ccc2Cl)nn1-c1cc(OC(C)C)c(Cl)cc1Cl,-7%,-9%,-2%,-6%,-1%,0%,.,.,.,.
O=c1oc2c3c4c(cc2s1)CCCN4CCC3,28µM*,28µM*,-8%,?,-5%,?,0%,46%,16µM*,-1%
Cc1ncc([N+](=O)[O-])n1CCOC(=O)NC(Nc1ccc(F)cc1)C(Cl)(Cl)Cl (stereo unspecified),-18%,1%,-3%,-4%,4%,0%,.,.,.,.
O=C(N[C@H]1C/C=C\C[C@@H](CC(=O)N(CCO)Cc2ccccc2)C(=O)N2CCC[C@H]2COC1=O)OCC1c2ccccc2-c2ccccc21,-10%,.,.,.,.,-10%,.,.,.,.
COC(=O)C(C(C)=O)C(NC(=O)OC(C)(C)C)c1ccccc1 (stereo unspecified),2%,6%,0%,-1%,-1%,.,.,.,.,.
Cc1ccccc1NC(=O)CN1C(=O)S/C(=C\c2cccn2-c2cccc(C(=O)O)c2)C1=O,?,?,-1%,-13%,11%,?,.,.,?,.
CC(C)(C)NC(=O)c1cc(F)c(F)cc1Cl,7.1µM*,i,1%,-14%,-23%,2%,-8%,4%,?,-6%
COc1ccc(Nc2cc(C(=O)NCCc3ccc(C)cc3)c3ccccc3n2)c(OC)c1,.,.,0%,-3%,3%,.,.,.,.,.
O=C(Nc1ccc(N2CCOCC2)cc1)Nc1ccc2nc(-c3ccco3)c(-c3ccco3)nc2c1,4%,-8%,-5%,?,-3%,-10%,.,.,.,.
COc1ccc2c(c1)c(=O)oc1cc(OCC(=O)NC3CCCCC3)ccc12,11µM*,-13%,-3%,-14%,-5%,-12%[11.6 µM],-11%,-2%,5.6µM*,-29%
Cc1ccc(NC(=O)CN2C(=O)S/C(=C\c3cccn3-c3cccc(C(=O)O)c3)C2=O)c(C)c1,8.9µM*,-26%,0%,?,4%,?,207%,?,13µM*,16µM*
Cn1nnnc1SCC1=C(C(=O)O)N2C(=O)[C@@H](NC(=O)[C@H](O)c3ccccc3)[C@H]2SC1,?,8%,-1%,38%,12%,25µM*,.,.,40µM*,.
O=C(/C=C/c1ccccc1)c1cc(Br)ccc(=O)c1O,?,32µM*,?,-19%,-8%,?,?,-1%,?,?
Cc1ccc(NC(=O)CSc2nc3ccccc3c3nc(CCc4c(C)n[nH]c4C)nn23)cc1F,5%,-12%,-5%,?,-5%,-24%,.,.,?,.
CCc1nc2ccc(C(=O)NCCc3ccc(OC)c(OC)c3)cc2nc1CC,58%,.,-1%,2%,-4%,-6%,.,.,.,.
CCNC(=O)C1(C)CCN(C(=O)c2ccc(N(C)C)cc2)C1 (stereo unspecified),.,.,.,.,.,-4%,.,.,.,.
O=C(O)C1C2C=CC(CC2)C1C(=O)O (stereo unspecified),13µM*,-6%,1%,-10%,-4%,?,.,.,?,.
CCOC(=O)CC(=O)CSc1nc(CC)c(C)cc1C#N,7%,8%,-7%,1%,18%,-8%,.,.,-28%,.
Cc1c(C(=O)O)sc(S(=O)(=O)N2CCN(C(=O)Cc3ccc(F)cc3)CC2)c1C(=O)O,5%,.,.,.,.,0%,.,.,.,.
